Drawing on PubChem BioAssay (NCI), this text covers growth for 11 compounds.

What all share (assay): NCI-60 one-dose screen, 48 h (100 = growth as untreated, 0 = no growth, -100 = all killed)
One experiment relates to HT29 colon. As to conditions: 10 µM unless noted.
For another experiment, the system named is SNB-19 CNS. To be noted: 10 µM unless noted.
For the next experiment, the system named is U251 CNS. To be noted: 10 µM unless noted.
Another experiment relates to PC-3 prostate. To be noted: 10 µM unless noted.
The subject of another experiment is SK-MEL-5 melanoma. As to conditions: 10 µM unless noted.
In the next experiment the test system is UACC-62 melanoma. To be noted: 10 µM unless noted.
The test system of a further experiment is LOX IMVI melanoma. To be noted: 10 µM unless noted.
The test system of the next experiment is SK-MEL-28 melanoma. As to conditions: 10 µM unless noted.
In a further experiment the test system is SK-MEL-2 melanoma. To be noted: 10 µM unless noted.
The test system of the next experiment is EKVX NSCLC. As to conditions: 10 µM unless noted.
A further experiment concerns SN12C renal. To be noted: 10 µM unless noted.
The subject of a further experiment is UO-31 renal. To be noted: 10 µM unless noted.
For the next experiment, the system named is TK-10 renal. As to conditions: 10 µM unless noted.
In another experiment the test system is ACHN renal. To be noted: 10 µM unless noted.
The test system of another experiment is CAKI-1 renal. To be noted: 10 µM.
In a further experiment the test system is A498 renal. As to conditions: 10 µM unless noted.
The subject of the next experiment is CCRF-CEM leukemia. To be noted: 10 µM unless noted.
For the next experiment, the system named is MOLT-4 leukemia. To be noted: 10 µM unless noted.
In another experiment the test system is SNB-75 CNS. As to conditions: 10 µM unless noted.

The panel holds about 83,000 compounds, 20% with a hit somewhere; the sample as a whole holds those more often.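 Interpretation: 100, growth as untreated; towards 0, rising growth inhibition; 0, no net growth; 0 to -100, cell death. Compounds scoring below 10 were considered active.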 Unmarked numbers belong to inactive results. Calls of active or inactive are those of the source.

In the case of `CCN(CC)CCCC(C)NCC(=O)NC(c1ccc2c(c1)OCO2)c1cc(Cl)c2cccnc2c1O` (stereo unspecified), the growth is 23.6% in the experiment on HT29 colon; 38.1% in the experiment on SNB-19 CNS; 30.2% in the experiment with U251 CNS; 20.1% in the experiment on PC-3 prostate; -77.4% (active) with SK-MEL-5 melanoma; -17.6% (active) in the experiment with UACC-62 melanoma. Further, the growth with LOX IMVI melanoma is -30.1% (active); in the experiment with SK-MEL-28 melanoma it was 46.5%; with SK-MEL-2 melanoma, 81.4%; in the experiment on EKVX NSCLC, 26%; with SN12C renal it was 38.1%; in the experiment with UO-31 renal it was 3.38% (active). Further, the growth in the experiment on TK-10 renal was 45.6%; in the experiment with ACHN renal, 25.2%; with CAKI-1 renal, 1.43% (active); in the experiment on A498 renal, 81.1%; in the experiment on CCRF-CEM leukemia, 16.5%; in the experiment on MOLT-4 leukemia, 20.4%.
For `Oc1ccc(CSc2nnc(-c3ccc(Br)cc3)o2)c2cccnc12`, the growth in the experiment on HT29 colon was 111%; with SNB-19 CNS, 20%; in the experiment on U251 CNS it was 12.5%; in the experiment on PC-3 prostate it was 23%; in the experiment on SK-MEL-5 melanoma, 12%; in the experiment on UACC-62 melanoma, 27.3%. For the same compound, the growth with LOX IMVI melanoma was 20.3%; with SK-MEL-2 melanoma, 68.1%; with EKVX NSCLC, 58.9%; in the experiment with SN12C renal it was 45.2%; in the experiment on UO-31 renal it was 7.37% (active); in the experiment on ACHN renal, 17.8%. Moreover, the growth is 25.6% in the experiment on CAKI-1 renal, 15.2% in the experiment with CCRF-CEM leukemia and 24.1% in the experiment with MOLT-4 leukemia.
In the case of `COc1ccc(C2CC(c3ccc(Nc4nc(NCCO)nc(Nc5ccc(Cl)cc5)n4)cc3)=Nc3c(N)nc(N)nc3N2)cc1` (stereo unspecified), the growth in the experiment on SNB-75 CNS was 117%; with SNB-19 CNS, 76.8%; with U251 CNS it was 66.4%; with PC-3 prostate it was 63.1%; in the experiment with SK-MEL-5 melanoma, 59.8%; in the experiment on UACC-62 melanoma, 107%. The growth in the experiment with LOX IMVI melanoma is 12.9%; in the experiment on SK-MEL-28 melanoma, 119%; with SK-MEL-2 melanoma, 89.5%; in the experiment with EKVX NSCLC, 107%; in the experiment on SN12C renal it was 85.1%; in the experiment with UO-31 renal, 56.2%. Besides, the growth with TK-10 renal was 107%; with ACHN renal it was 90.1%; with CAKI-1 renal, 61.1%; with A498 renal, 42.7%; in the experiment with CCRF-CEM leukemia, -17.9% (active); in the experiment with MOLT-4 leukemia, 3.14% (active).
With `COc1ccc(S(=O)(=O)n2cc(C=O)c3ccccc32)c(OC)c1`, the growth is 107% in the experiment on HT29 colon; 75.3% in the experiment on SNB-75 CNS; 85% in the experiment on SNB-19 CNS; 52.8% in the experiment with U251 CNS; 66.3% with PC-3 prostate; 67.3% in the experiment on SK-MEL-5 melanoma. Moreover, the growth was 63.1% with UACC-62 melanoma; 64.3% in the experiment with LOX IMVI melanoma; 83.8% in the experiment on SK-MEL-28 melanoma; 96.1% in the experiment on SK-MEL-2 melanoma; 91.4% in the experiment with EKVX NSCLC; 85.2% with SN12C renal. Besides, the growth in the experiment on UO-31 renal is 52.4%; in the experiment on TK-10 renal, 106%; in the experiment on ACHN renal it was 85.6%; with CAKI-1 renal, 52.5%; in the experiment with A498 renal, 92.4%; with CCRF-CEM leukemia, 33.5%. In addition, the growth with MOLT-4 leukemia is 29.2%.
As for `COc1cc2oc(-c3cccc(NC(=O)c4cc(NC(=O)[C@H](C)NC(=O)OC(C)(C)C)ccc4C)c3)cc(=O)c2c(OC)c1OC`, the growth in the experiment with HT29 colon was 75.5%; in the experiment with SNB-75 CNS it was 102%; with SNB-19 CNS, 65.4%; in the experiment on U251 CNS, 53.5%; in the experiment on PC-3 prostate, 68.8%; in the experiment on SK-MEL-5 melanoma it was 63.2%. For the same compound, the growth in the experiment with UACC-62 melanoma was 75.4%; in the experiment on LOX IMVI melanoma, 53.8%; in the experiment with SK-MEL-28 melanoma it was 87%; in the experiment on EKVX NSCLC, 85.4%; with SN12C renal, 69.5%; with UO-31 renal, 36.3%. Further, the growth in the experiment with TK-10 renal is 89.1%; in the experiment on ACHN renal it was 61.9%; in the experiment with CAKI-1 renal, 53%; in the experiment with A498 renal, 61.9%; with CCRF-CEM leukemia, 62.4%; in the experiment with MOLT-4 leukemia it was 51.5%.
Consider `CCN1CCN(Cc2ccc(C(=O)Nc3nc4ccc(Oc5ccnc(C(=O)NC)c5)cc4s3)cc2C(F)(F)F)CC1`, for which the growth is 3.42% (active) in the experiment with HT29 colon; 75.9% in the experiment on SNB-75 CNS; 66.6% with SNB-19 CNS; 41.9% in the experiment with U251 CNS; 46.1% in the experiment on PC-3 prostate; 17.7% in the experiment on SK-MEL-5 melanoma. The growth with UACC-62 melanoma is 24.6%; in the experiment with LOX IMVI melanoma, -11.8% (active); in the experiment on SK-MEL-28 melanoma it was -66.5% (active); in the experiment on EKVX NSCLC, 52.4%; in the experiment on SN12C renal, 77.4%; in the experiment on UO-31 renal, 33.2%. Further, the growth in the experiment on TK-10 renal is 91.6%; in the experiment on ACHN renal, 57.4%; with CAKI-1 renal, 47.2%; with A498 renal it was 74.1%; in the experiment on CCRF-CEM leukemia it was 60.6%.
For the compound `c1cncc(-c2cn3nc(-c4c[nH]c5ccccc45)sc3n2)c1`, the growth with HT29 colon is 21.6%; in the experiment on SNB-75 CNS, 51.8%; in the experiment with SNB-19 CNS, 61.1%; in the experiment with U251 CNS, 69.9%; in the experiment on SK-MEL-5 melanoma, 23.4%; in the experiment on UACC-62 melanoma, 55.3%. Also, the growth in the experiment on SK-MEL-28 melanoma was 55.5%; in the experiment on EKVX NSCLC it was 72.5%; in the experiment on SN12C renal, 61.5%; with UO-31 renal, 44.6%; with TK-10 renal it was 94.4%; in the experiment with ACHN renal it was 72.3%. In addition, the growth in the experiment on CAKI-1 renal was 51.7%; in the experiment with A498 renal, 47.9%; in the experiment with CCRF-CEM leukemia it was 54.1%.
`Oc1ccc(CSc2nnc(-c3ccc(Oc4ccccc4)cc3)n2-c2ccccc2)c2cccnc12`: the growth was 44.8% in the experiment with HT29 colon; 13.8% with SNB-19 CNS; 11.9% in the experiment with U251 CNS; 17.3% in the experiment on PC-3 prostate; -24.1% (active) with SK-MEL-5 melanoma; -25.4% (active) in the experiment with UACC-62 melanoma. Moreover, the growth is 4.48% (active) in the experiment with LOX IMVI melanoma; 14.6% with SK-MEL-28 melanoma; 37.6% in the experiment with SK-MEL-2 melanoma; 14.8% with EKVX NSCLC; 19.1% in the experiment with SN12C renal; -5.33% (active) with UO-31 renal. The growth with TK-10 renal was 23.6%; in the experiment with ACHN renal, 6.83% (active); in the experiment with CAKI-1 renal, 13.1%; in the experiment with CCRF-CEM leukemia, 10.3%; with MOLT-4 leukemia, 18.7%.
Take `O=C1/C(=C/c2ccccc2[N+](=O)[O-])Oc2ccc(O)cc21`: the growth in the experiment with HT29 colon was -23.7% (active); in the experiment with SNB-75 CNS, 54.2%; in the experiment with SNB-19 CNS, 79.3%; in the experiment with U251 CNS, 56.9%; in the experiment on PC-3 prostate it was 57.1%; with SK-MEL-5 melanoma, 90.8%. Further, the growth with LOX IMVI melanoma is -46.2% (active); in the experiment on SK-MEL-28 melanoma, 43.3%; in the experiment with SK-MEL-2 melanoma it was 75%; in the experiment on EKVX NSCLC it was 69.8%; in the experiment with SN12C renal, 30.9%; with UO-31 renal, 21.4%. Also, the growth in the experiment with TK-10 renal was 99.1%; in the experiment on ACHN renal, 2.35% (active); in the experiment on CAKI-1 renal it was 48.3%; in the experiment on A498 renal, 87.3%; in the experiment on CCRF-CEM leukemia it was -2.68% (active); in the experiment on MOLT-4 leukemia, 6.41% (active).
Take `NCCN1CCN(c2nc(-c3ccccc3)nc3nc(-c4ccccc4)oc23)CC1`: the growth is -52.8% (active) in the experiment with HT29 colon; -77.1% (active) in the experiment on SNB-75 CNS; -19.7% (active) in the experiment with SNB-19 CNS; -51.4% (active) with U251 CNS; 15% in the experiment with PC-3 prostate; 78.7% in the experiment with SK-MEL-5 melanoma. For the same compound, the growth is 101% with UACC-62 melanoma; -85.4% (active) with SK-MEL-28 melanoma; 102% in the experiment with SK-MEL-2 melanoma; 2% (active) in the experiment with EKVX NSCLC; -79.4% (active) in the experiment on SN12C renal; -89.2% (active) in the experiment on UO-31 renal. Besides, the growth with TK-10 renal is -28.7% (active); in the experiment on ACHN renal it was -95.4% (active); with CAKI-1 renal it was -90.1% (active); in the experiment on A498 renal, 61.7%; in the experiment with CCRF-CEM leukemia it was 1.25% (active); in the experiment on MOLT-4 leukemia it was -0.256% (active).
With `CC(=O)C1=NN(c2ccc(Cl)cc2)C(=O)CN1C`, the growth is 102% with HT29 colon; 106% with SNB-75 CNS; 103% with SNB-19 CNS; 97.6% in the experiment on U251 CNS; 98.1% in the experiment on PC-3 prostate; 102% in the experiment on SK-MEL-5 melanoma. Further, the growth with UACC-62 melanoma is 97.7%; in the experiment on LOX IMVI melanoma it was 98.3%; with SK-MEL-28 melanoma, 102%; with SK-MEL-2 melanoma, 102%; in the experiment with EKVX NSCLC, 95.7%; in the experiment with SN12C renal it was 102%. Further, the growth was 93% with UO-31 renal; 91.2% with TK-10 renal; 99.4% with ACHN renal; 95.7% with CAKI-1 renal; 104% with CCRF-CEM leukemia; 107% in the experiment with MOLT-4 leukemia.
